Measured values: the supplement of paper PMC8728848
Many of the other results were omitted from the sample, so the strongest signals are more common in it than they were.

Key:
Test in all cases: glycan array binding signal (z-score within array); higher = stronger binding
Settings in all cases: glycan notation: IUPAC condensed, linker removed
GalNAc(a1-3)GalNAc = biological target: GalNAc(a1-3)GalNAc
In short: (§1)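 Negative Z-scores can be read as non-binding. The Z-score is calculated within each array and then averaged across arrays of one protein sequence at different concentrations or buffers and across linkers. Arrays, 3228 in all, were curated from the Consortium for Functional Glycomics database and kept only where the protein sequence was available.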

[1] = biological target: GalNAc(b1-4)GlcNAc(b1-2)Man(a1-3)[GalNAc(b1-4)GlcNAc(b1-2)Man(a1-6)]Man(b1-4)GlcNAc(b1-4)GlcNAc
In short: as §1

[2] = biological target: GalNAc(b1-4)GlcNAc(b1-3)GalNAc(b1-4)GlcNAc
In short: as §1

GlcA(b1-6)Gal = biological target: GlcA(b1-6)Gal
In short: as §1

[3] = biological target: GlcNAc(a1-4)Gal(b1-4)GlcNAc
In short: as §1

[4] = biological target: GlcNAc(b1-3)Gal(b1-4)GlcNAc
In short: as §1

[5] = biological target: GlcNAc(b1-3)Gal(b1-4)GlcNAc(b1-6)[Gal(b1-3)]GalNAc
In short: as §1

[6] = biological target: GlcNAc(b1-3)Gal(b1-4)GlcNAc(b1-6)[GlcNAc(b1-3)Gal(b1-3)]GalNAc
In short: as §1

[7] = biological target: GlcNAc(b1-3)Gal(b1-4)GlcNAc(b1-6)[GlcNAc(b1-3)]Gal(b1-4)GlcNAc
In short: as §1

[8] = biological target: Kdn(a2-3)Gal(b1-4)[Fuc(a1-3)]GlcNAc
In short: as §1

[9] = biological target: Neu5Ac(a2-3)Gal(b1-4)GlcNAc(b1-2)Man(a1-3)[Neu5Ac(a2-3)Gal(b1-4)GlcNAc(b1-2)Man(a1-6)]Man(b1-4)GlcNAc(b1-4)GlcNAc
In short: as §1

[10] = biological target: Neu5Ac(a2-3)Gal(b1-4)GlcNAc(b1-3)Gal(b1-3)GlcNAc
In short: as §1

[11] = biological target: Neu5Ac(a2-3)Gal(b1-4)GlcNAc(b1-3)Gal(b1-4)GlcNAc(b1-3)GalNAc
In short: as §1

[12] = biological target: Neu5Ac(a2-3)Gal(b1-4)GlcNAc(b1-3)Gal(b1-4)GlcNAc(b1-6)[Gal(b1-3)]GalNAc
In short: as §1

[13] = biological target: Neu5Ac(a2-6)Gal(b1-4)GlcNAc(b1-2)Man(a1-3)Man(b1-4)GlcNAc(b1-4)GlcNAc
In short: as §1

[14] = biological target: Neu5Ac(a2-6)Gal(b1-4)GlcNAc(b1-2)Man(a1-3)[Man(a1-6)]Man(b1-4)GlcNAc(b1-4)GlcNAc
In short: as §1

[15] = biological target: Neu5Ac(a2-6)Gal(b1-4)GlcNAc(b1-2)Man(a1-6)[Man(a1-3)]Man(b1-4)GlcNAc(b1-4)GlcNAc
In short: as §1

[16] = biological target: Neu5Ac(a2-6)Gal(b1-4)GlcNAc(b1-3)[Neu5Ac(a2-6)Gal(b1-4)GlcNAc(b1-6)]GalNAc
In short: as §1

[17] = biological target: Neu5Ac(a2-6)GlcNAc(b1-4)GlcNAc(b1-4)GlcNAc
In short: as §1

[18] = biological target: Neu5Ac(a2-8)Neu5Ac(a2-3)Gal(b1-3)GalNAc(b1-4)[Neu5Ac(a2-3)]Gal(b1-4)Glc
In short: as §1

[19] = biological target: Neu5Ac(a2-8)Neu5Ac(a2-8)Neu5Ac(a2-8)Neu5Ac(a2-3)[GalNAc(b1-4)]Gal(b1-4)Glc
In short: as §1

[20] = biological target: Neu5Gc(b2-6)Gal(b1-4)GlcNAc
In short: as §1

B1: CFEM-PPm (Pichia pastoris), F2QPV1 (protein)
chain: AVATPPACLLACAAEVVKESSDCDALNNIQCICENEGSAIHACLESTCPDGLSSTALQSFEDVCE
Q: For B1, which “glycan array binding signal (z-score)” value (GalNAc(a1-3)GalNAc) is on record?
A: -0.194

Q: And the “glycan array binding signal (z-score)” value [1]?
A: 0.149

Q: What about the “glycan array binding signal (z-score)” value [2] of the same binder?
A: -0.226

Q: What about the “glycan array binding signal (z-score)” value (GlcA(b1-6)Gal) of the same binder?
A: 2.41

Q: And the “glycan array binding signal (z-score)” value [3]?
A: -0.205

Q: And the “glycan array binding signal (z-score)” value [4]?
A: 0.308

Q: What about the “glycan array binding signal (z-score)” value [5] of the same binder?
A: 0.543

Q: And the “glycan array binding signal (z-score)” value [6]?
A: -0.173

Q: What about the “glycan array binding signal (z-score)” value [7] of the same binder?
A: -0.353

Q: And the “glycan array binding signal (z-score)” value [8]?
A: 0.034

Q: And the “glycan array binding signal (z-score)” value [9]?
A: -0.218

Q: And the “glycan array binding signal (z-score)” value [10]?
A: -0.197

Q: What about the “glycan array binding signal (z-score)” value [11] of the same binder?
A: -0.282

Q: What about the “glycan array binding signal (z-score)” value [12] of the same binder?
A: 0.598

Q: What about the “glycan array binding signal (z-score)” value [13] of the same binder?
A: -0.215

Q: What about the “glycan array binding signal (z-score)” value [14] of the same binder?
A: -0.253

Q: And the “glycan array binding signal (z-score)” value [15]?
A: -0.345

Q: And the “glycan array binding signal (z-score)” value [16]?
A: 0.043

Q: What about the “glycan array binding signal (z-score)” value [17] of the same binder?
A: -0.354

Q: And the “glycan array binding signal (z-score)” value [18]?
A: 0.442

Q: And the “glycan array binding signal (z-score)” value [19]?
A: -0.319

Q: And the “glycan array binding signal (z-score)” value [20]?
A: -0.034
